Bioassay records (PubChem)
HCMV antiviral – qHTS Assay for inhibitors of the human cytomegalovirus (HCMV); HFF cells, HCMV-luciferase reporter, 72 h; hits give low values; activity change, negative = inhibition, % at 57.5 µM; hit rate 4.5% among 410,000; in the data active means activity change below about -60%; inconclusive means no clear call, values can overlap the other calls; inactive means above about -39%
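Two-dose cell screen: HFF monolayers treated with compounds and infected with luciferase-expressing HCMV at 1 PFU/cell, 72 h at 37C, then lysed for luciferase measurement.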
FMDV antiviral – High Throughput Screening for Foot and Mouth Disease Virus Antivirals | FMDV antiviral cell-based qHTS | Potency, µM (series often up to 57.9 µM), for inactives: top-dose activity change, negative = inhibition, actives largely listed as inhibitors | hit rate 1.2% among 410,000; calls by dose curve; tested in HEK293T cells; further: read-out not given here; potency means the concentration at half of the fitted maximal effect; nearly all actives have a fitted effect of over 45% in size
Lassa entry inh – qHTS for Inhibitors of binding or entry into cells for Lassa Virus; Potency, µM (highest dose often 37.9 µM), without a hit: at the top dose activity change, negative = inhibition, most hits filed as inhibitors; hit rate 1.2% among 300,000; AID 540256, 2011; Lassa virus pseudotype entry inhibition, cell reporter; calls by dose curve; tested in HEK293 cells; further: potency means the concentration at half of the fitted maximal effect; nearly all actives have a fitted effect of over 50% in size
VACV Venus inh – qHTS for Stage-Specific Inhibitors of Vaccinia Orthopoxvirus: Venus Reporter Primary qHTS; Potency, µM (series often up to 36.5 µM), without a hit: top-dose activity change, negative = inhibition, most hits filed as inhibitors; hit rate 0.46% among 330,000; AID 720580, 2013; Vaccinia virus Venus reporter expression, fluorescence; calls by dose curve; tested in A549 cells; further: potency means the concentration at half of the fitted maximal effect; nearly all actives have a fitted effect of over 30% in size
VACV mCherry inh – qHTS for Stage-Specific Inhibitors of Vaccinia Orthopoxvirus: mCherry Reporter Primary qHTS | hit rate 0.63% among 310,000 | Potency, µM (titrated, usually from 36.5 µM), inactives show at the top dose activity change, negative = inhibition, actives largely listed as inhibitors | Vaccinia virus mCherry reporter infection, fluorescence; calls by dose curve; tested in A549 cells; further: potency means the concentration at half of the fitted maximal effect; nearly all actives have a fitted effect of over 35% in size
MARV entry inh – qHTS for inhibitors of binding or entry into cells for Marburg Virus; Marburg virus pseudotyped entry inhibition, cell reporter; hit rate 1.8% among 300,000; AID 540276, 2011; Potency, µM (series often up to 37.8 µM), for inactives: at the top dose activity change, negative = inhibition, most hits filed as inhibitors; calls by dose curve; tested in HEK293 cells; further: potency means the concentration at half of the fitted maximal effect
* = called active by the depositor; i = inactive; ? = inconclusive; . = not tested or not shown; ! = not active in a repeat; [ ] = dose if it differs, or a comment. Most compounds without a hit are left out; they make up all but 6.5% or so of the library. On the % scale 0 is the no-effect control and ±100 the full control effect.

SMILES | HCMV antiviral | FMDV antiviral | Lassa entry inh | VACV Venus inh | VACV mCherry inh | MARV entry inh
CCc1ccc(S(=O)(=O)N2CCN(c3ccc(Cl)c(Cl)c3)CC2)cc1 | -14 | -23% | ? | -9% | -13% | -11%[46.1 µM]
CCc1nc(N2CCCCC2C(=O)O)c2oc3ccccc3c2n1 (centres undefined) | 155 | -8% | 4%[46.1 µM] | -11% | -3% | -1%[46.1 µM]
Cc1ccc(NCN2C(=O)c3ccccc3C2=O)c(C)n1 | 28 | . | . | . | . | .
CCOC(=O)C1=CCC(c2ccc([N+](=O)[O-])cc2)N(S(=O)(=O)c2ccc(C)cc2)C1 (centres undefined) | -6 | . | . | . | . | .
O=S(=O)(c1cccc2c(S(=O)(=O)N3CCCC3)cccc12)N1CCCC1 | 5 | ? | -14% | -6% | . | 2%
Cc1ccc2nc(C3CCN(C(=O)NCc4ccccc4)CC3)[nH]c2c1 | -88* | 2% | -17%[14.3 µM] | -13% | -24% | 11%
COc1ccc(/C=N/NC(=O)c2cccnc2)cc1COc1ccc([N+](=O)[O-])c(C)c1 | -76* | 40µM* | ? | -30% | -21% | ?
O=C1[C@H](Cc2ccccc2)NC/C=C\C[C@H](c2ccco2)N1Cc1ccccc1 | . | . | . | -15% | 0% | .
O=C(NCC(c1ccc(Cl)cc1)N1CCCCC1)c1ccc(F)cc1 (centres undefined) | 3 | -3% | -26%[46.1 µM] | -7% | i | 2.8µM*
COc1ccccc1C1CN(Cc2cccc(O)c2)Cc2ccccc2O1 (centres undefined) | . | ? | . | -24% | -26% | .
CCOc1ccccc1NC(=O)CCN(c1ccc(C)cc1)S(=O)(=O)c1ccccc1 | ? | 3% | ? | -12% | -10% | 14µM*
C[n+]1c2cc(N)ccc2cc2ccc(N)cc21 (tested in a mixture with another compound) | . | -7% | . | ? | . | .
Cc1ccc2c(c1)C(N1CCN(C)CC1)=Nc1cccnc1N2 | . | . | 8% | . | . | 11µM*!
COc1ccc(C(=O)Nc2cccc3cccnc23)cc1OC | 109 | 5% | -10% | . | . | ?
O=C1NN(c2ccccc2)C(=O)/C1=C/c1ccc(-c2ccc(C(=O)O)cc2)o1 | 8 | 3% | . | . | . | .
Cc1ccc([N+](=O)[O-])cc1-c1ccc(/C=N/NC(=O)c2cc3c(ccc4ccccc43)o2)o1 | -29 | -15% | 14% | -6% | . | 22%
C/C(=N\NC(=O)COc1cccc(C)c1)c1ccc2ccccc2c1O | -77* | 35% | . | . | . | .
Cc1nn(CC(=O)NCc2ccc(OC(C)C)cc2)c(=O)c2c(C)n(-c3ccc(Cl)cc3)nc12 | -19 | ? | -25%[46.1 µM] | -21% | -25% | .
Cc1ccccc1NS(=O)(=O)c1ccc(N2CCCC2=O)cc1 | -35 | 11% | ? | . | . | ?
Cc1nnc(SCC(=O)N2CCN(C(=O)c3ccco3)CC2)n1C | -4 | -9% | . | . | . | .
N#C/C(=C\c1ccncc1)c1ccccn1 | -78* | -5% | -26% | -24% | -26% | ?
CCC(Sc1ccc2nnc(-c3ccc(F)cc3)n2n1)C(=O)OC (centres undefined) | -93* | 0% | 2% | . | . | 11%
CCOC(=O)/C(=C\c1ccc(OC(F)F)cc1)C1=Nn2c(nnc2-c2ccc(Cl)cc2)SC1 | . | 13µM* | ? | 13µM* | ? | ?
CCN(CC)c1ccc(/C=C(\C#N)C(=O)c2ccc(Br)cc2)cc1 | -65* | -18% | ? | 14% | -16% | ?
O=C1NC(Cc2ccc(O)cc2)c2nc3ccc(Br)cc3c(=O)n2-c2cc3ccccc3cc21 (centres undefined) | -94* | ? | . | ? | ? | .
SMILES | HCMV antiviral | FMDV antiviral | Lassa entry inh | VACV Venus inh | VACV mCherry inh | MARV entry inh
O=C(Nc1ccc(S(=O)(=O)N2CCOCC2)cc1)c1cc(S(=O)(=O)N2CCOCC2)ccc1Cl | -19 | -27% | -12%[46.1 µM] | -15% | 0% | -1%[46.1 µM]
CCOc1ccc(Nc2ncnc3ccc([N+](=O)[O-])cc23)cc1 | -69* | ? | 2% | -25% | -21% | -13%[46.1 µM]
COC(=O)CCC(=O)NN1C(=O)c2ccccc2C1=O | -68* | -24% | . | . | . | .
CCC(=O)NC(=S)Nc1ccc(NC(=O)c2ccc(Br)o2)cc1 | -103* | 35% | . | . | . | .
c1ccc(Nc2nc3ccccc3n3nnnc23)cc1 | 51 | 40% | . | 3% | i | .
Cc1ccccc1N1CCN(C(=O)c2cc(-c3ccccc3)nc3c2cnn3C(C)C)CC1 | -13 | -11% | . | -14% | i | .
OC(c1ccc2c(c1)CN(Cc1cccn1-c1cccnc1)CCO2)C1CCCCC1 (centres undefined) | . | 2% | . | -14% | -27% | .
C/C(=N\NC(=O)c1c[nH]c2ccccc12)c1ccco1 | 238 | . | ? | 0% | -12% | 27%
CCOC(=O)c1c(NC(=O)C(C)Sc2cn(CCNC(=O)c3ccc(OC)cc3)c3ccccc23)sc2c1CCC2 (centres undefined) | -6 | -15% | -5%[46.1 µM] | -12% | -9% | ?
Cc1ccc(C)c(CN2C(=O)c3ccccc3Sc3ccc(C(=O)NCc4cccs4)cc32)c1 | -62* | -4% | -11%[46.1 µM] | -8% | -3% | .
CCOC(=O)CC(NC(=O)C(Cc1ccc(N(CCCl)CCCl)cc1)NC(C)=O)C(=O)OCC (centres undefined) | -92* | -30% | ? | -8% | i | ?
Cc1nc(Cl)c(C(=O)NCc2ccccc2)c(C)c1Cl | -70* | -2% | -1% | -11% | i | -5%
CN(C)CCCN(C(=O)c1ccc(S(=O)(=O)N(C)C)cc1)c1nc2cc3c(cc2s1)OCO3 | -15 | -4% | -7%[46.1 µM] | -8% | -15% | ?
CCCCNC(=O)c1nc2cc(C)c(C)cc2nc1-c1cccc(OC(F)(F)F)c1 | 25 | . | . | . | . | .
COc1cccc(C(=O)NC(=O)Nc2ccc(-n3nc(C(F)(F)F)cc3C(F)(F)F)cc2)c1 | -6 | -3% | 5%[46.1 µM] | -5% | -12% | 9%[46.1 µM]
CCOC(=O)[C@@H](C)N1[C@@H](C)[C@H](c2ccccc2)Oc2ccc(Cl)cc2S1(=O)=O | -12 | . | . | . | . | .
CCN(CC)C(C)CN1c2ccccc2Sc2ccccc21 (centres undefined) | . | 28µM* | -2% | ? | -29% | ?
C/C(=N\NC(=O)c1c[nH]c2ccccc12)c1ccccn1 | -82* | 8% | 2µM* | ? | 10µM* | ?
Cc1ccc2nc(SCc3nc4c(cnn4-c4ccccc4)c(=O)[nH]3)[nH]c2c1 | -83* | 11µM* | ? | -11% | -18% | ?
Cc1ccccc1Cn1c(SCc2ccc(C(=O)NC3CCCCC3)cc2)nc2ccncc21 | 11 | 1% | . | -20% | -20% | -11%[46.1 µM]
Cc1ccccc1OCCCCn1cnc2ccccc21 | -68* | -23% | -2% | . | . | -22%
